# Reference: PubChem BioAssay
# A number with no mark means an inactive call. For some of these results: Results with a measured potency or affinity are listed apart. Active and inactive are the calls of the source. Unless noted, the rule behind the calls is not given here.
# How the values were obtained:
# [1] = antimalarial activity against Dd2 strain (AID 2302;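 active = growth inhibition above 50% at the single 2 µM test dose, taken to imply half-maximal potency below 2 µM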;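 note: 0% = DMSO untreated growth and 100% = chloroquine plus artemisinin killed control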); details: P. falciparum Dd2 in RBCs, LDH growth readout, 72 h; at 2 µM; stronger effect = higher value
# [2] = human hepatoma cell viability loss – ATP luminescence, cytotoxicity control for P. falciparum antimalarial project, primary screen (AID 2303;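 active = inhibition above 50%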;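 note: 0% = DMSO wells and 100% = digitonin-killed cells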); details: HepG2 viability, 24-48 h, at 10 µM, stronger effect = higher value
# [3] = biological target: L-lactate dehydrogenase (Plasmodium falciparum (isolate CDC / Honduras)) (UniProt Q27743); experiment: PfLDH activity inhibition – cell lysate, 3D7 strain, counter-screen for P. falciparum growth inhibition project (AID 2304);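 note: 0% = vehicle and 100% = reference inhibitor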; details: P. falciparum 3D7 crude extract, LDH APAD/NBT absorbance; at 2 µM; stronger effect = higher value
# [4] = inhibition of 3D7 malaria parasite growth – strain 3D7 (AID 2306);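 note: 0% = DMSO wells and 100% = chloroquine plus artemisinin control wells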; details: P. falciparum 3D7 erythrocytic growth, LDH absorbance, 72 h; at 2 µM; stronger effect = higher value
# [5] = biological target: Calcium-dependent protein kinase 1 (Plasmodium falciparum (isolate 3D7)) (UniProt P62344); experiment: PfCDPK1 kinase inhibitors, biochemical, TCAMS library (AID 1159585; cut-off not given, nearly all actives have IC50 up to about 0.98 µM;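 note: inhibitors leave more ATP so luminescence rises with inhibition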); details: recombinant PfCDPK1, Kinase-Glo ATP depletion luminescence
# [6] = biological target: Plasmodium falciparum protein kinase 6 (PK6, PF3D7_1337100) (UniProt Q8IDW1); experiment: PfPK6 kinase inhibitors, biochemical, TCAMS library (AID 1159586); details: recombinant PfPK6, Kinase-Glo ATP depletion luminescence
# [7] = biological target: Protein kinase 7 (PK7), Plasmodium falciparum 3D7 (PF3D7_0213400) (UniProt Q7YTF7); experiment: inhibition of Plasmodium PK7 catalytic activity – biochemical, TCAMS antimalarial set, Kinase-Glo luminescence (AID 1159587); details: recombinant PfPK7, Kinase-Glo ATP depletion luminescence
# [8] = biological target: Calcium-dependent protein kinase 4 (Plasmodium falciparum (isolate 3D7)) (UniProt Q8IBS5); experiment: PfCDPK4 kinase inhibitors, biochemical, TCAMS library (AID 1159588; cut-off not given, nearly all actives have IC50 up to about 0.91 µM); details: recombinant PfCDPK4, Kinase-Glo ATP depletion luminescence
# Chain of Calcium-dependent protein kinase 4 (Plasmodium falciparum (isolate 3D7)) (Q8IBS5 whole entry, looked up): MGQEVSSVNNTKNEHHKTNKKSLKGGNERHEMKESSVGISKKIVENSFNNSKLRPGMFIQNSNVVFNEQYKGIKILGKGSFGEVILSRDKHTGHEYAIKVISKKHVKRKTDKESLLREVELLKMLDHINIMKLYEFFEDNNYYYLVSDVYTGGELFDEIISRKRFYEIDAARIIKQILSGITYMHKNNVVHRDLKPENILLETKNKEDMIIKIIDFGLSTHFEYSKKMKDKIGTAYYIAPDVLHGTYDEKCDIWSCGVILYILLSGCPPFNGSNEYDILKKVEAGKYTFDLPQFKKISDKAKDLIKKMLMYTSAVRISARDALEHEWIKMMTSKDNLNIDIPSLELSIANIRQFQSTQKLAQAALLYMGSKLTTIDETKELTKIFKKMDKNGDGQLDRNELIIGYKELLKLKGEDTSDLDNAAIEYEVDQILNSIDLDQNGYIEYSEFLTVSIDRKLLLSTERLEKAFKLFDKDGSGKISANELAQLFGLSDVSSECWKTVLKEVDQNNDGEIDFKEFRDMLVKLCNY
# Chain of Plasmodium falciparum protein kinase 6 (PK6, PF3D7_1337100) (Q8IDW1 1-305): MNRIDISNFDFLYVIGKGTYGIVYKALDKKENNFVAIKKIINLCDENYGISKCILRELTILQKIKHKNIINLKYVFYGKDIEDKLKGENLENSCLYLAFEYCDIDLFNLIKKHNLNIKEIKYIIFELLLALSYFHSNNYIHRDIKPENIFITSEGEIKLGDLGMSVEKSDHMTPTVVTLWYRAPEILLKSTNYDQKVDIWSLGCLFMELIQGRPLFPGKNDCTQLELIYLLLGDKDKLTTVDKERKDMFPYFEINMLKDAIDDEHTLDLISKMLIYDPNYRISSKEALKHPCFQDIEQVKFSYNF
# Chain of Protein kinase 7 (PK7), Plasmodium falciparum 3D7 (PF3D7_0213400) (Q7YTF7 1-343): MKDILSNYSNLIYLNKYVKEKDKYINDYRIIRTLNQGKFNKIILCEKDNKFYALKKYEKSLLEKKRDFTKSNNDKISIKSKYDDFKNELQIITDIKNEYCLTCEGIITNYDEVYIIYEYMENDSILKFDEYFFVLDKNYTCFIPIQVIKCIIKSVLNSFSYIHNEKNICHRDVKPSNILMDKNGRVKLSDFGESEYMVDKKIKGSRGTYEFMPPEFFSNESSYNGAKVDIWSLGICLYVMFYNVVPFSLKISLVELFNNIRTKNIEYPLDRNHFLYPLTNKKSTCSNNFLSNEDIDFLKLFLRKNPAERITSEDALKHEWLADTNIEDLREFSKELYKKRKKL
# Chain of L-lactate dehydrogenase (Plasmodium falciparum (isolate CDC / Honduras)) (Q27743 whole entry, looked up): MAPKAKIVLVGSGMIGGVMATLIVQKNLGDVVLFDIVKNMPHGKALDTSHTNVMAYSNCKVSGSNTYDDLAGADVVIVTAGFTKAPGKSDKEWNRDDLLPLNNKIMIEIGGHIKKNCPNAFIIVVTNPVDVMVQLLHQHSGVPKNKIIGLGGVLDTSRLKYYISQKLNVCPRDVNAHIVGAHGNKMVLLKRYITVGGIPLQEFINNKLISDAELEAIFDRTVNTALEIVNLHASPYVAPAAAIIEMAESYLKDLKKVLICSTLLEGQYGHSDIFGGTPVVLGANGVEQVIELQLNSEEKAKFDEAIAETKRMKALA
# Chain of Calcium-dependent protein kinase 1 (Plasmodium falciparum (isolate 3D7)) (P62344 whole entry, looked up): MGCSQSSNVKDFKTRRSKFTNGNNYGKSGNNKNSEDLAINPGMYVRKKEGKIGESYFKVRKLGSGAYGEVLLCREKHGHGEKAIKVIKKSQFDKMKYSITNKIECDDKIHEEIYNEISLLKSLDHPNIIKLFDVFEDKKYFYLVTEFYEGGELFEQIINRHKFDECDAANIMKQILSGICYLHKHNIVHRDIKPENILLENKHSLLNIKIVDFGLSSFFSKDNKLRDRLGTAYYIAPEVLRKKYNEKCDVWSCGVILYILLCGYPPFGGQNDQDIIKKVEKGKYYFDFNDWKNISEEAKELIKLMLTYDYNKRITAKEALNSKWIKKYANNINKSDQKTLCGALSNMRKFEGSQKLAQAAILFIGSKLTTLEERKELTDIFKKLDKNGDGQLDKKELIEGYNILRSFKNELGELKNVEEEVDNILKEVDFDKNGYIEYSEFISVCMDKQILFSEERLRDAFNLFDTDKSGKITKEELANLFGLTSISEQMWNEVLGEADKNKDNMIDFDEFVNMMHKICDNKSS
Compound,growth inhibition [1],inhibition [2],inhibition [3] [%],growth inhibition [4],outcome [5],outcome [6],outcome [7],outcome [8]
Cc1ccccc1Cn1c(CN2CCC(C(=O)NC3CC3)CC2)cc2ccccc21,96% (active),7%,-2,97% (active),inactive,inactive,inactive,inactive
CCc1c(C(=O)NC2CCC(N3CCC(c4ccccc4C)CC3)CC2)[nH]c2ccc(OC)cc12 (stereo not given),100% (active),78% (active),-1,101% (active),inactive,inactive,inactive,inactive
CC(O)C1CCCCN1C(=O)c1cccc(-c2ccc(-c3nc4ccc(C(F)(F)F)cc4[nH]3)cc2)c1 (stereo not given),100% (active),33%,0,101% (active),inactive,inactive,inactive,inactive
CC(C)CCCC(C)(C)NC[C@@H](O)[C@H](Cc1ccccc1)NC(=O)c1cccc(CCC2CC2)c1,52% (active),100% (active),0,98% (active),inactive,inactive,inactive,inactive
O=C(Nc1ccc2c(c1)CCN2C1CCN(Cc2cccc(C(F)(F)F)c2)C1)c1ccco1 (stereo not given),92% (active),4%,-1,95% (active),inactive,inactive,inactive,inactive
O=C(Nc1ccc(F)cc1)N1CCCN(c2ccnc3cc(Cl)ccc23)CC1,16%,7%,-1,97% (active),inactive,inactive,inactive,inactive
O=C(/C=C/c1ccc(-c2nc3ccc(Cl)cc3[nH]2)cc1)NCc1cccc(F)c1,68% (active),1%,2,99% (active),inactive,inactive,inactive,inactive
CCCc1cn2c3c(cc(C(=O)N[C@@H](Cc4ccccc4)[C@H](O)CNC4CCOCC4)cc13)N(CC)S(=O)(=O)CC2,98% (active),2%,-2,97% (active),inactive,inactive,inactive,inactive
O=C(C=Cc1ccc(Cl)c(Cl)c1)NCCCCCN1CCC(CCNS(=O)(=O)c2ccc(F)cc2)CC1,-5%,36%,2,88% (active),inactive,inactive,inactive,inactive
COc1ccc(-c2cccc(NC(=O)c3ccc(Cl)cc3)c2)cc1CN1CCC(O)CC1,43%,51% (active),3,100% (active),inactive,inactive,inactive,inactive
NC(N)=NN=CC(=O)Nc1ccc(C(F)(F)F)cc1,9%,5%,1,100% (active),inactive,inactive,inactive,inactive
O=C(c1cc(OC(F)(F)F)ccc1O)N1CCN(c2ccccc2)CC1,1%,-10%,-4,88% (active),inactive,inactive,inactive,inactive
COc1ccc(CNC2CCN(C)CC2)cc1-c1ccc(S(=O)(=O)NCCc2ccccn2)c(C)c1,91% (active),7%,-2,96% (active),inactive,inactive,inactive,inactive
O=C1COc2ccccc2N1C/C=C(\CN1CCC(c2ccccc2)CC1)c1cc(Cl)cc(Cl)c1,72% (active),14%,-4,91% (active),inactive,inactive,inactive,inactive
CC(C)c1cccc(OCC2CCN(c3ncc(C(=O)NC4CC4)cc3Cl)CC2)c1,95% (active),9%,-1,94% (active),inactive,inactive,inactive,inactive
Cc1cccc2[nH]c(-c3cccc(-c4ccc(CNCCc5ccncc5)cc4)c3)nc12,100% (active),40%,-2,100% (active),inactive,inactive,inactive,inactive
N#Cc1ccc(N2CCN(Cc3cccc(-c4cccc(-c5nc6ccc(F)cc6[nH]5)c4)c3)CC2)nc1,52% (active),26%,3,90% (active),inactive,inactive,inactive,inactive
Nc1nc(N)c2c3c(cnc2n1)CCCC3,-4%,61% (active),-4,95% (active),inactive,inactive,inactive,inactive
CC(=O)Oc1c(C2C=CCCC2)c(OC(C)=O)c2ccccc2c1OC(C)=O (stereo not given),79% (active),10%,7,95% (active),inactive,inactive,inactive,inactive
COc1cccc(CNC(=O)c2cccc(-c3ccc(CN4CCC(N5CCCC5)CC4)cc3)n2)c1,76% (active),16%,1,101% (active),inactive,inactive,inactive,inactive
